This is a sample that favours compounds with a hit; in the whole collection about 11% have one here.
HCV inh: qHTS Assay for Inhibitors of Hepatitis C Virus (HCV). Potency, µM (highest dose often 41.8 µM), for inactives: at the highest dose activity change, negative = inhibition, hits mostly inhibitors. hit rate 3.4% among 340,000. Huh7.5.1 HCVcc-Cre infection, luciferase reporter, 44 h. AID 651820, 2012; also: % is scaled to controls: 0 for no effect and ±100 for the full control effect
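Antiviral activity was scored by luciferase reporter output from cells infected with HCVcc-Cre (~0.5 moi) in presence of compound, 44 h infection period, cells seeded 1,000/well 4 h prior.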
Pf growth 96h: Primary qHTS for delayed death inhibitors of the malarial parasite plastid, 96 hour incubation; P. falciparum luciferase reporter growth, 96 h; Potency, µM (series often up to 28.7 µM), inactives show at the highest dose activity change, negative = inhibition, actives largely listed as inhibitors; hit rate 6.9% among 320,000; also: % is scaled to controls: 0 for no effect and ±100 for the full control effect
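Cell-based qHTS: luciferase-tagged P. falciparum in erythrocytes (2% hematocrit, 0.05% parasitemia final) incubated with compounds for 96 hours, 37 C, 5% CO2; luciferase detection reagent then added and luminescence measured.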
Vaccinia mCherry: qHTS for Stage-Specific Inhibitors of Vaccinia Orthopoxvirus: mCherry Reporter Primary qHTS | Potency, µM (top dose mostly 36.5 µM), without a hit: at the highest dose activity change, negative = inhibition, hits mostly inhibitors | hit rate 0.63% among 310,000 | Vaccinia virus mCherry reporter infection, fluorescence; calls by dose curve; tested in A549 cells; also: % is scaled to controls: 0 for no effect and ±100 for the full control effect; nearly all actives have a fitted effect of over 35% in size
VACV Venus inh: qHTS for Stage-Specific Inhibitors of Vaccinia Orthopoxvirus: Venus Reporter Primary qHTS; Potency, µM (doses to about 36.5 µM), without a hit: top-dose activity change, negative = inhibition, usual class: inhibitors; AID 720580, 2013; hit rate 0.46% among 330,000; Vaccinia virus Venus reporter expression, fluorescence; calls by dose curve; tested in A549 cells; also: % is scaled to controls: 0 for no effect and ±100 for the full control effect; nearly all actives have a fitted effect of over 30% in size
Pf growth 48h: Primary qHTS for delayed death inhibitors of the malarial parasite plastid, 48 hour incubation | P. falciparum luciferase growth in erythrocytes, 48 h | AID 504832, 2011 | Potency, µM (doses to about 28.7 µM), inactives show top-dose activity change, negative = inhibition, actives largely listed as inhibitors | hit rate 5.9% among 310,000; also: % is scaled to controls: 0 for no effect and ±100 for the full control effect
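Luciferase-expressing P. falciparum in infected erythrocytes (2% hematocrit, 0.1% parasitemia final) in RPMI 1640/0.5% Albumax were exposed to compound for 48 hours at 37 C, 5% CO2; growth read as luminescence.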
NS1 inh: qHTS Assay for Inhibitors of Influenza NS1 Protein Function | hit rate 0.4% among 270,000 | Potency, µM (highest dose often 46.1 µM), for inactives: top-dose activity, positive = more growth; calls by dose curve; also: actives are rising curves; nearly all actives have a fitted effect of over 50% in size
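S. cerevisiae expressing influenza A NS1, grown in glucose, washed, then diluted 1:100 into pH 6.0 -URA galactose medium with 23 nl compound. Growth recovery read as OD600; NS1-free strain serves as control.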
Active calls of the source: *; i = inactive; ? = inconclusive; / = no result shown; ! = not confirmed by another sample. Unless noted, calls follow the shape of the dose curve; as a rule, active = well fitted inhibition curve with a large enough effect; inconclusive = small, poorly fitted or top-dose-only effect, or another doubt; inactive = no such curve, though single readings can be large or run the other way. Potency is read from the fitted curve at half-maximal effect.

SMILES | HCV inh | Pf growth 96h | Vaccinia mCherry | VACV Venus inh | Pf growth 48h | NS1 inh
CN1CCN(c2ccc(NC(=S)NC(=O)c3cccc4ccccc34)cc2)CC1 | 11µM* | 0% | / | / | ? | -19%
Cc1ccc(N2C(=O)CC(C)(C)CC2=O)cc1Cl | 1% | 0% | -2% | -16% | ? | 1%
Cc1ccc(NC(=O)Cn2nc(C)c3ccccc3c2=O)cc1F | 5% | -9% | / | / | -2% | -1%
CC(C)CN(C(=O)CSc1nc2ccccc2c(=O)n1C)C1CCS(=O)(=O)C1 (configuration not stated) | -9% | -83% | / | / | ? | /
C[C@]12CC[C@H]3[C@@H](C[C@H](F)C4=CC(=O)CC[C@@]43C)[C@@H]1CC[C@@H]2O | / | / | -17% | -11% | / | /
Cc1ccccc1-c1nc(-c2ccc(NC(=O)c3cccs3)cc2)no1 | 14µM* | 23% | -28% | -25% | ? | -22%
S=C1NC2=C(CCC/C2=C\c2ccc(Cl)cc2)C(c2ccc(Cl)cc2)N1 (configuration not stated) | -8% | ? | ? | -19% | ? | 10%
Cc1cc(C)c2cc(CN(CCO)C(=O)Nc3ccc(F)cc3)c(=O)[nH]c2c1 | 1% | ? | 11% | 4% | ? | -29%
COc1ccc(-n2cnc3cc([N+](=O)[O-])ccc32)cc1 | -26% | ? | i | -2% | 4% | -1%
CC(=O)Nc1ccc(NC(=O)CCCc2c[nH]c3ccccc23)cc1 | ? | 13% | -10% | -4% | 111% | 7%
COc1ccc(S(=O)(=O)N2CCOCC2)cc1NC(=O)c1cccs1 | 6% | -2% | / | / | 8% | /
COCCNC(=O)C1(C)CCCN(Cc2ccccc2N(C)C)C1 (configuration not stated) | / | / | 1% | -4% | / | /
CCOc1ccc(S(=O)(=O)Nc2ccccc2C(=O)N/N=C/c2c(OC)ccc3ccccc23)cc1 | -8% | 17% | i | -15% | 18% | ?
CCOC(=O)c1cc(-c2ccccc2)sc1NC(=O)CCN1C(=O)c2ccccc2C1=O | -17% | ? | -15% | -15% | 13% | -1%
NCCCC[C@H]1CNC(=O)C(=O)N1CCCCC1CCCCC1 | 17% | 52% | -6% | 0% | 31% | -1%
COc1cc(Cl)c(C)cc1NC(=O)c1ccc2c(SCC(=O)O)c3c(nc2c1)CCCC3 | -3% | 32% | -2% | -1% | ? | /
CC1CCN(c2c(NCc3ccc(C(=O)N4c5ccccc5CC4C)cc3)c(=O)c2=O)CC1 (configuration not stated) | -6% | -25% | -7% | -23% | ? | -107%
C=CCOC(=O)C1=C(C)NC(C)=C(C(=O)OCC=C)C1c1ccco1 | 11µM* | ? | / | / | ? | -1%
Cc1cc(C(=O)O)cc(S(=O)(=O)NNC(=O)c2cccs2)c1C | 11% | 15% | / | / | 8% | 1%
Cc1ccccc1C(=O)NC(NC(=O)c1ccccc1C)c1cccc([N+](=O)[O-])c1 | 4% | 1.7µM* | i | -7% | 27% | -3%
CCN=c1scc(C)n1/N=C/c1cc(Br)c(O)c(OC)c1 | ? | 5.9µM* | -11% | -3% | ? | /
CCOc1ccc2[nH]c3c(NCCN(CC)CC)ncnc3c2c1 | -2% | 2.1µM* | ? | -21% | 2.3µM* | 0%
Cc1cc2c(cc1C)C(c1ccccc1OC(C)C)CC(=O)N2 (configuration not stated) | 8.9µM* | ? | ? | -18% | ? | -45%
O=C(COC(=O)/C=C/c1cccc(Cl)c1)Nc1ccccc1-c1ccccc1 | 8% | 19% | / | / | -7% | -9%
CC(C)(C)NC(=O)C1CCN(S(=O)(=O)c2ccc(Br)cc2)CC1 | 13% | -10% | / | / | 9.3µM* | 0%
SMILES | HCV inh | Pf growth 96h | Vaccinia mCherry | VACV Venus inh | Pf growth 48h | NS1 inh
FC(F)(F)c1ccccc1NC(=S)Nc1ccccc1 | 12% | 1.5µM* | i | -6% | 7% | 0%
COC(=O)C(CC(C)C)NC(=O)/C=C/c1ccccc1Cl (configuration not stated) | 11% | -23% | -5% | -13% | 13µM* | -28%
CCOC(=O)c1c(S(=O)(=O)N2CCCC2)c(C)n(C)c1C | 9% | 12µM* | / | / | 13% | -4%
C=CCNC(=O)c1ccc(N(C)S(=O)(=O)c2ccc(OC)cc2)cc1 | -5% | ? | / | / | / | -18%
CCOC(=O)C(Cc1ccccc1)C(=O)NCc1ccccc1 (configuration not stated) | 12% | 3.3µM* | -10% | -13% | 21% | -12%
CC(=C\c1ccccc1)/C=C1/SC(=S)N(C(C(=O)O)C(C)C)C1=O (configuration not stated) | 17% | 40% | i | -10% | 18% | /
Cc1ccccc1NC(=O)CSc1nc2[nH]c(=O)cc(O)c2s1 | 34% | -3% | -15% | -7% | -2% | /
Cc1cccn2c(=O)c3cc(C(=O)NCC4CCCO4)c(=N)n(CC4CCCO4)c3nc12 (configuration not stated) | 6% | -6% | i | -5% | -21% | -11%
CN(C(=O)CSc1nc(N)cc(N)n1)C1CCS(=O)(=O)C1 (configuration not stated) | 4% | 23% | / | / | 16% | 1%
CCOC(=O)/C(=C/c1ccc(OC(F)F)cc1)C1=Nn2c(nnc2-c2ccc(Cl)cc2)SC1 | ? | / | ? | 11µM* | / | /
O=C(CCN1CCOCC1)Nc1ccc2c(c1)CCC2 | ? | 3.7µM* | -7% | 2% | 20% | -12%
CN(C)c1ncc(CN2CCC(C(=O)Nc3ccc(-n4cccn4)cc3)CC2)s1 | 14% | 17% | i | -8% | 2.6µM* | 5%
COC(=O)C1CCCCN1Cc1nc(N2CCCCC2)c2cc(OC)c(OC)cc2n1 (configuration not stated) | / | / | -16% | -4% | / | /
COc1cc2c(cc1NC(=O)CCC(=O)O)oc1ccccc12 | ? | ? | -6% | -8% | 28% | -7%
CC(NCc1ccc(S(N)(=O)=O)cc1)C(=O)N1CCc2ccccc21 (configuration not stated) | 14% | 7% | / | / | 32% | 14%
NNC(=O)CSc1c(-c2ccccc2)c2cc(Cl)ccc2[nH]c1=O | 13% | 13µM* | -19% | -24% | ? | 17%
CCOC(=O)C1CCN(S(=O)(=O)c2cc(-c3cc(C)no3)ccc2OC)CC1 | / | / | -12% | -8% | / | /

Screening data (PubChem)
